Data as given in PubChem BioAssay AID463215 (Sanford-Burnham Center for Chemical Genomics, 2010).
Out of some 4,600 compounds screened, about 2,900 (63%) were called active. The set was probably picked from earlier hits. A selection follows. Unmarked numbers belong to inactive results.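 How the source made its calls: active means inhibition of yeast growth at or above a set limit in either of two replicates at 10 µM; inactive means the rest.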

experiment: TIM10 isogenic control strain growth inhibition – single concentration, luminescence, S. cerevisiae, counter-screen for tim10-1 synthetic lethality project, confirmation (AID 463215); conditions: BacTiter-Glo luminescence, 24 h, at 10 µM, hits give high values;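 further: isogenic wild-type TIM10 control yeast grown in succinate dextrose medium; this counterscreen used the strain with wild-type TIM10; 0% = yeast with DMSO and 100% = medium wells lacking yeast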

Row | Structure (SMILES) | inhibition
1 | O=C(CN1CCN(S(=O)(=O)c2ccc3ccccc3c2)CC1)NC(=O)NC1CCCCC1 | 23.4%
2 | Cc1[nH]c(=O)c(C(=O)/C=C/c2ccccc2)c2c1CCCC2 | 38.8% (active)
3 | Cc1onc(NC(=O)c2ccc([N+](=O)[O-])o2)c1Br | 53.8% (active)
4 | Cc1ccc(-c2cn3cc(C)ccc3n2)cc1 | 67% (active)
5 | O=[N+]([O-])c1ccc2c(c1)Nc1nc3ccccc3nc1N2 | 83.8% (active)
6 | Cc1ccc2nc(-c3ccc(Br)cc3)cn2c1 | 38.8% (active)
7 | CC(=O)N1C(C)c2ccccc2C(C)(C)CC12CCCCC2 (configuration not stated) | -16%
8 | O=C(Nc1ccc(Cl)c(Cl)c1)N1CC=C(c2ccccc2)CC1 | 33.3% (active)
9 | O=c1oc(-c2ccccc2NS(=O)(=O)c2ccc(Cl)cc2)nc2ccccc12 | 41.5% (active)
10 | O=C(Nc1cccc(S(=O)(=O)N2CCCC2)c1)c1cncc(Br)c1 | -2.05%
11 | CNC(=S)N/N=C/c1cn(Cc2ccc(C)cc2)c2ccccc12 | 53.4% (active)
12 | Oc1ccccc1-c1cc(-c2ccc(Cl)cc2)n[nH]1 | 55.5% (active)
13 | CC(C)Oc1c(Br)cc(Br)cc1/C=N/NC(N)=S | 23.6%
14 | CC(C)CC(=O)NC(=S)Nc1ccc(F)cc1F | 15.1%
15 | CN(C)c1ccnc2sc(C(=O)c3ccccc3)c(N)c12 | 25.4%
16 | O=C(/C=C/c1ccc(Cl)c([N+](=O)[O-])c1)c1cccnc1 | 81.2% (active)
17 | N/C(=N\OC(=O)Nc1ccc(Cl)c(Cl)c1)c1ncc(C(F)(F)F)cc1Cl | 72.8% (active)
18 | COc1ccc(O)c(C(=O)c2cnc3c(c2)c(-c2ccc(F)cc2)c(C#N)c(=O)n3C)c1 | 3.75%
19 | COc1ccc(C(=O)Nc2ccccc2C(=O)N/N=C/c2ccccc2OC)cc1 | 43.1% (active)
20 | Oc1ccccc1C1=NN(c2ccccc2)C(c2ccccc2)C1 (configuration not stated) | 70.5% (active)
21 | O=[N+]([O-])c1ccccc1S(=O)(=O)Nc1cccc2cccnc12 | 19.5%
22 | N/C(=N\OC(=O)c1cc(-c2ccccc2)nc2ccccc12)c1ccncc1 | 64.8% (active)
23 | Cc1nc(-c2ccc(Cl)cc2)sc1C(=O)CBr | 52.6% (active)
24 | Fc1cccc(Cl)c1CSc1ccc(-c2ccco2)nn1 | 35.9% (active)
25 | Fc1ccc(-n2c(Cc3ccccc3)nnc2SCc2nc(-c3ccc(Cl)cc3)no2)cc1 | 37.8% (active)

Row | Structure (SMILES) | inhibition
26 | COc1ccc(C(=O)COC(=O)c2ccc([N+](=O)[O-])s2)cc1OC | 81.8% (active)
27 | CC(C)c1ccc(NC(=S)NC2CC3C=CC2C3)cc1 (configuration not stated) | 35.2% (active)
28 | CCc1cccc(CC)c1NC(=S)NCc1ccc2[nH]c(C)cc2c1 | 52.9% (active)
29 | Cc1[nH]n(C(N)=S)c(=O)c1N=Nc1ccc(Cl)cc1Cl | 51.7% (active)
30 | CCCc1nc2c(c(=O)c3ccccc3n2C)c(=O)n1C1CCCCCC1 | -18.1%
31 | COC(=O)c1c(NC(=O)COc2ccc(Cl)cc2Cl)sc2c1CC(C)(C)NC2(C)C | 45.8% (active)
32 | Cc1cccc(N=Nc2c(O)[nH]c3ccc(F)cc23)c1 | 40.8% (active)
33 | S=C(NCCCc1ccccc1)Nc1ccc(Br)cc1 | 31.7%
34 | Fc1ccccc1/C=C1\CCCC2=C1Nc1ncnn1C2c1ccccc1F (configuration not stated) | 26.4%
35 | O=C(COC(=O)c1ccc([N+](=O)[O-])o1)NC12CC3CC(CC(C3)C1)C2 | 44.8% (active)
36 | CCOC(=O)CNC(=O)CSc1ncccc1-c1nc2ccccc2[nH]1 | 1.05%
37 | COc1ccc(OC)c2sc(NC(=O)C3COc4ccccc4O3)nc12 (configuration not stated) | 34.8% (active)
38 | Cc1ccc(C(=O)COc2cccc(NC(=O)c3ccco3)c2)cc1 | 53.1% (active)
39 | C[C@@H]1C(c2ccc(F)cc2)=NN(c2ccc(Br)cc2)[C@H]1C(=O)N1CCOC1=O | 52.1% (active)
40 | Cc1ccc(-c2noc(CSc3nnc(-c4ccncc4)n3-c3ccc(F)cc3)n2)cc1 | 30.2% (active)
41 | CCn1c(CSCc2c(Cl)cccc2Cl)n[nH]c1=S | 35.4% (active)
42 | O=C(NCc1ccc2c(c1)OCO2)c1c(O)nc2sccn2c1=O | 27.8%
43 | Cc1ccc2nc(-c3ccc(SCC(=O)Nc4cc(C)on4)nc3)[nH]c2c1 | 2.7%
44 | CC(C)N(Cc1ccccc1)C(=S)Nc1ccc(OC(F)F)cc1 | -14%
45 | O=C1C=CC(=O)N1c1ccc(N2CCCCC2)cc1 | 85.4% (active)
46 | Cc1cccc(/C(N)=N/OC(=O)c2ccccc2Cl)c1 | 77.7% (active)
47 | O=C1Oc2ccccc2C(=O)/C1=C/c1ccccc1O | 57.5% (active)
48 | COc1ccc(CN(C(=O)CSc2nnc(-c3ccc(OC)c(OC)c3)o2)c2ccc(F)cc2)cc1 | 19%
49 | O=C(Oc1ccc([N+](=O)[O-])cc1)c1ccc2ccccc2n1 | 33.2% (active)
50 | CCC(C)(C)n1nnnc1CN1CCN(c2nc3ccc(C)cc3cc2C#N)CC1 | 24.8%

Row | Structure (SMILES) | inhibition
51 | S=C(NCc1ccc(Cl)cc1)NC12CC3CC(CC(C3)C1)C2 | 23.8%
52 | O=C(Oc1c(-c2ccco2)oc2ccccc2c1=O)c1cccnc1 | 48% (active)
53 | CCc1cc(C(N)=O)c(NC(=O)c2ccc(OC)cc2)s1 | 59.7% (active)
54 | O=c1oc2ccccc2cc1-c1csc(Nc2ccc(O)cc2)n1 | 39.9% (active)
55 | Cc1cc(C)n(CC(O)CN(c2ccccc2)S(=O)(=O)c2ccc3ccccc3c2)n1 (configuration not stated) | 2.2%
56 | O=C1[C@@H](c2ccccc2)[C@@H](c2ccccc2)N1c1cccnc1 | 61.4% (active)
57 | O=C1c2ccccc2C(=O)c2c1cccc2N1CCN(Cc2ccccc2)CC1 | 34.2% (active)
58 | O=C(Nc1nnc(SCc2c(Cl)cccc2Cl)s1)C1CCCO1 (configuration not stated) | 41% (active)
59 | O=C(Nc1cccc(Cl)c1)C1CCCN(c2cnccn2)C1 (configuration not stated) | 5.7%
60 | O=C(Nc1ccc(NC(=O)c2cccs2)cn1)c1ccco1 | 32.2% (active)
61 | Cc1ccc(N2C(=O)C3C4C=CC(CC4)C3C2=O)cc1Cl (configuration not stated) | 0.2%
62 | COc1ccc(Cn2c(-c3ccc(Cl)cc3)c[n+]3ccccc23)cc1 | 34.7% (active)
63 | CCNC(=S)N(CCc1c(C)[nH]c2ccc(C)cc12)Cc1ccco1 | 20.2%
64 | COc1ccc2c(CN3CCN(S(=O)(=O)c4cccs4)CC3)cc(=O)oc2c1 | -35.7%
65 | O=[N+]([O-])c1ccc(C=Nc2ccc(Cl)cc2Cl)s1 | 44.1% (active)
66 | CSC1=N/C(=C\C=C\c2cccs2)C(=O)S1 | 56.8% (active)
67 | O=C(Cc1ccccc1)NC(=S)Nc1ccc(N2CCCCC2)cc1 | 39.8% (active)
68 | O=C(CCN1CCc2ccccc2C(O)(c2ccccc2)C1)c1ccc2c(c1)OCCO2 (configuration not stated) | 46.2% (active)
69 | COc1ccc(NC(=S)NCC2CCN(c3ccc(OC)cc3)C2)cc1 (configuration not stated) | -5.6%
70 | O=C(N/N=C\c1cccc(Br)c1)c1ccccc1-n1cccc1 | -4.2%
71 | Cc1ccccc1OCC(=O)Nc1ccc(N2CCN(C(=O)C(C)C)CC2)c(Cl)c1 | 62.8% (active)
72 | CCSC1=C(C#N)C(=O)n2c1cc1c2CCCC1 | 56.2% (active)
73 | CCCCNC(=S)N/N=C1\CCCCc2ccccc21 | 34.3% (active)
74 | CC(NC(=S)Nc1ccccc1)C1COc2ccccc2O1 (configuration not stated) | 40.3% (active)
75 | O=C(Nc1ccc(Br)cn1)c1ccc([N+](=O)[O-])o1 | 46.5% (active)

Row | Structure (SMILES) | inhibition
76 | CSC(=S)N/N=C/c1c[nH]c2ccccc12 | 20.1%
77 | CN1CCN(c2ccccc2NC(=O)COc2ccc(C3CCCCC3)cc2)CC1 | 30.4% (active)
78 | COC(=O)c1c(NC(=O)CSc2nncs2)sc2c1CCCCC2 | 25.7%
79 | O=Cc1c(N2CCN(c3cccc(Cl)c3)CC2)nc2ccccn2c1=O | 17.8%
80 | N/C(Cc1ccc([N+](=O)[O-])cc1)=N\OC(=O)C1CCCCC1 | 49.2% (active)
81 | O=C1NC(Nc2nc3ccccc3s2)(C(F)(F)F)C(=O)N1C1CCCCC1 (configuration not stated) | 52.6% (active)
82 | COc1cc(Br)cc(/C=N/c2ncn[nH]2)c1O | 35% (active)
83 | O=C(Nc1ccc(C(F)(F)F)cc1)c1cccc(-n2cnnn2)c1 | 23.1%
84 | COc1cc(/C=N/NC(=O)c2ccccc2)ccc1OS(=O)(=O)c1ccccc1 | 17.2%
85 | COc1ccc(NC(=O)/C(Cl)=C(/Cl)S(=O)Cc2ccc(C)cc2)cn1 (configuration not stated) | 88% (active)
86 | Oc1c(Cl)cc(Cl)c(Cl)c1Cc1c(O)c(Cl)cc(Cl)c1Cl | 89.8% (active)
87 | O=C(NCc1ccco1)c1cc2sccc2n1Cc1ccc(F)cc1 | 23.6%
88 | Cc1cccc(C2=N/C(=C/c3cccs3)C(=O)O2)c1 | 22%
89 | Cn1c(-c2sccc2OCc2cccc(C(F)(F)F)c2)n[nH]c1=S | 34.8% (active)
90 | Cc1ccc(-c2ccc(/C=C(\C#N)C(N)=S)o2)c([N+](=O)[O-])c1 | 54.1% (active)
91 | Cc1cc(N)n2nc(-c3ccc(C(C)(C)C)cc3)cc2n1 | 9.25%
92 | Fc1ccc(/C=N/n2c(COc3ccccc3)n[nH]c2=S)cc1 | 37% (active)
93 | O=S(=O)(ON(c1ccccc1)S(=O)(=O)c1ccccc1)c1ccccc1 | -4.35%
94 | CC1(C)CCSC(/C=C/c2ccccc2)=N1 | 56.7% (active)
95 | O=C(N/N=C/c1c[nH]c2ccccc12)c1cc2ccccc2o1 | 22.9%
96 | O=C(Nc1ccccc1Cl)/C(Cl)=C(\Cl)S(=O)c1ccccc1 (configuration not stated) | 89.6% (active)
97 | COc1ccc(-c2oc3ncn(Cc4ccco4)c(=N)c3c2-c2ccc(OC)cc2)cc1 | 38.8% (active)
